# Positions count from the first letter of the chain named. The full ranking holds about 16,000 sequences; the median of “ka relative to ugcaugu” is about 0.0091, and the highest 2% start at about 0.032. For the sample, the highest values were picked, then their nearest neighbours and some sequences at random.
# T1: RBFOX1 RRM (Homo sapiens, UniProt Q9NWB1 109-208)
# T1 sequence: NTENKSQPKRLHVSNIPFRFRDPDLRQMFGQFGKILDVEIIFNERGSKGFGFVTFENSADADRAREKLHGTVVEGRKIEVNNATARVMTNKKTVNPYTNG
# B1: CCAAGUA (DNA:RNA)
# RNA: GGGAGACCGGAAUUCAGAUUGUCCCCAAGUAUUAAAUCCCGUCGUAGCCACCA
# DNA 1: CAATCTGAATTCCGGTCTCCC
# DNA 2: TGGTGGCTACGACGGGATT
# B2: UGACUAA (DNA:RNA)
# RNA: B1 RNA with C25U, C26G, A28C, G29U, U30A
# DNA 1: CAATCTGAATTCCGGTCTCCC
# DNA 2: TGGTGGCTACGACGGGATT
# B3: AGAUAAC (DNA:RNA)
# RNA: B1 RNA with C25A, C26G, A28U, G29A, U30A, A31C
# DNA 1: CAATCTGAATTCCGGTCTCCC
# DNA 2: TGGTGGCTACGACGGGATT
# B4: CCAGGCC (DNA:RNA)
# RNA: B1 RNA with A28G, U30C, A31C
# DNA 1: CAATCTGAATTCCGGTCTCCC
# DNA 2: TGGTGGCTACGACGGGATT
# B5: CUGUCUG (DNA:RNA)
# RNA: B1 RNA with C26U, A27G, A28U, G29C, A31G
# DNA 1: CAATCTGAATTCCGGTCTCCC
# DNA 2: TGGTGGCTACGACGGGATT
# B6: GGAUACC (DNA:RNA)
# RNA: B1 RNA with C25G, C26G, A28U, G29A, U30C, A31C
# DNA 1: CAATCTGAATTCCGGTCTCCC
# DNA 2: TGGTGGCTACGACGGGATT
# B7: GUCCGGC (DNA:RNA)
# RNA: B1 RNA with C25G, C26U, A27C, A28C, U30G, A31C
# DNA 1: CAATCTGAATTCCGGTCTCCC
# DNA 2: TGGTGGCTACGACGGGATT
# B8: CGGCUUG (DNA:RNA)
# RNA: B1 RNA with C26G, A27G, A28C, G29U, A31G
# DNA 1: CAATCTGAATTCCGGTCTCCC
# DNA 2: TGGTGGCTACGACGGGATT
# B9: GUCUUGC (DNA:RNA)
# RNA: GGGAGACCGGAAUUCAGAUUGUCCGUCUUGCUUAAAUCCCGUCGUAGCCACCA
# DNA 1: CAATCTGAATTCCGGTCTCCC
# DNA 2: TGGTGGCTACGACGGGATT
# B10: CGGAUGC (DNA:RNA)
# RNA: B9 RNA with G25C, U26G, C27G, U28A
# DNA 1: CAATCTGAATTCCGGTCTCCC
# DNA 2: TGGTGGCTACGACGGGATT
# B11: CCCCGGC (DNA:RNA)
# RNA: B1 RNA with A27C, A28C, U30G, A31C
# DNA 1: CAATCTGAATTCCGGTCTCCC
# DNA 2: TGGTGGCTACGACGGGATT
# B12: UAAAUGC (DNA:RNA)
# RNA: B9 RNA with G25U, U26A, C27A, U28A
# DNA 1: CAATCTGAATTCCGGTCTCCC
# DNA 2: TGGTGGCTACGACGGGATT
# B13: GGCUUGC (DNA:RNA)
# RNA: B9 RNA with U26G
# DNA 1: CAATCTGAATTCCGGTCTCCC
# DNA 2: TGGTGGCTACGACGGGATT
# B14: GGGAUGC (DNA:RNA)
# RNA: B9 RNA with U26G, C27G, U28A
# DNA 1: CAATCTGAATTCCGGTCTCCC
# DNA 2: TGGTGGCTACGACGGGATT
# B15: GGAUGCU (DNA:RNA)
# RNA: B1 RNA with C25G, C26G, A28U, U30C, A31U
# DNA 1: CAATCTGAATTCCGGTCTCCC
# DNA 2: TGGTGGCTACGACGGGATT
# B16: CACCGGC (DNA:RNA)
# RNA: B9 RNA with G25C, U26A, U28C, U29G
# DNA 1: CAATCTGAATTCCGGTCTCCC
# DNA 2: TGGTGGCTACGACGGGATT
# B17: UGAAUGC (DNA:RNA)
# RNA: B9 RNA with G25U, U26G, C27A, U28A
# DNA 1: CAATCTGAATTCCGGTCTCCC
# DNA 2: TGGTGGCTACGACGGGATT
# B18: UGAAUUG (DNA:RNA)
# RNA: B1 RNA with C25U, C26G, G29U, A31G
# DNA 1: CAATCTGAATTCCGGTCTCCC
# DNA 2: TGGTGGCTACGACGGGATT
# B19: GACCAGC (DNA:RNA)
# RNA: B9 RNA with U26A, U28C, U29A
# DNA 1: CAATCTGAATTCCGGTCTCCC
# DNA 2: TGGTGGCTACGACGGGATT
# B20: GGGGUCA (DNA:RNA)
# RNA: B9 RNA with U26G, C27G, U28G, G30C, C31A
# DNA 1: CAATCTGAATTCCGGTCTCCC
# DNA 2: TGGTGGCTACGACGGGATT
# B21: AGGUCAC (DNA:RNA)
# RNA: B9 RNA with G25A, U26G, C27G, U29C, G30A
# DNA 1: CAATCTGAATTCCGGTCTCCC
# DNA 2: TGGTGGCTACGACGGGATT
# B22: CCUAGCG (DNA:RNA)
# RNA: B1 RNA with A27U, U30C, A31G
# DNA 1: CAATCTGAATTCCGGTCTCCC
# DNA 2: TGGTGGCTACGACGGGATT
# B23: GAAUCAG (DNA:RNA)
# RNA: B9 RNA with U26A, C27A, U29C, G30A, C31G
# DNA 1: CAATCTGAATTCCGGTCTCCC
# DNA 2: TGGTGGCTACGACGGGATT
# B24: UUGAAGG (DNA:RNA)
# RNA: B9 RNA with G25U, C27G, U28A, U29A, C31G
# DNA 1: CAATCTGAATTCCGGTCTCCC
# DNA 2: TGGTGGCTACGACGGGATT
# B25: CUUACUA (DNA:RNA)
# RNA: B1 RNA with C26U, A27U, G29C
# DNA 1: CAATCTGAATTCCGGTCTCCC
# DNA 2: TGGTGGCTACGACGGGATT
# B26: UCUCGCU (DNA:RNA)
# RNA: B1 RNA with C25U, A27U, A28C, U30C, A31U
# DNA 1: CAATCTGAATTCCGGTCTCCC
# DNA 2: TGGTGGCTACGACGGGATT
# B27: CGCGGAU (DNA:RNA)
# RNA: B1 RNA with C26G, A27C, A28G, U30A, A31U
# DNA 1: CAATCTGAATTCCGGTCTCCC
# DNA 2: TGGTGGCTACGACGGGATT
# B28: GCGGAUU (DNA:RNA)
# RNA: B1 RNA with C25G, A27G, A28G, G29A, A31U
# DNA 1: CAATCTGAATTCCGGTCTCCC
# DNA 2: TGGTGGCTACGACGGGATT
# B29: CGGGGAU (DNA:RNA)
# RNA: B1 RNA with C26G, A27G, A28G, U30A, A31U
# DNA 1: CAATCTGAATTCCGGTCTCCC
# DNA 2: TGGTGGCTACGACGGGATT
# B30: GGGAGAU (DNA:RNA)
# RNA: B1 RNA with C25G, C26G, A27G, U30A, A31U
# DNA 1: CAATCTGAATTCCGGTCTCCC
# DNA 2: TGGTGGCTACGACGGGATT
# B31: GGGGAUU (DNA:RNA)
# RNA: B1 RNA with C25G, C26G, A27G, A28G, G29A, A31U
# DNA 1: CAATCTGAATTCCGGTCTCCC
# DNA 2: TGGTGGCTACGACGGGATT
# B32: GGAGAUU (DNA:RNA)
# RNA: B1 RNA with C25G, C26G, A28G, G29A, A31U
# DNA 1: CAATCTGAATTCCGGTCTCCC
# DNA 2: TGGTGGCTACGACGGGATT
# B33: GCGGUUG (DNA:RNA)
# RNA: B1 RNA with C25G, A27G, A28G, G29U, A31G
# DNA 1: CAATCTGAATTCCGGTCTCCC
# DNA 2: TGGTGGCTACGACGGGATT
# B34: GCGGCGG (DNA:RNA)
# RNA: B9 RNA with U26C, C27G, U28G, U29C, C31G
# DNA 1: CAATCTGAATTCCGGTCTCCC
# DNA 2: TGGTGGCTACGACGGGATT
# B35: GCGGUUC (DNA:RNA)
# RNA: B9 RNA with U26C, C27G, U28G, G30U
# DNA 1: CAATCTGAATTCCGGTCTCCC
# DNA 2: TGGTGGCTACGACGGGATT
# B36: GGGGGAU (DNA:RNA)
# RNA: B1 RNA with C25G, C26G, A27G, A28G, U30A, A31U
# DNA 1: CAATCTGAATTCCGGTCTCCC
# DNA 2: TGGTGGCTACGACGGGATT
# B37: GCGGGAU (DNA:RNA)
# RNA: B1 RNA with C25G, A27G, A28G, U30A, A31U
# DNA 1: CAATCTGAATTCCGGTCTCCC
# DNA 2: TGGTGGCTACGACGGGATT
# B38: GGGAAUU (DNA:RNA)
# RNA: B1 RNA with C25G, C26G, A27G, G29A, A31U
# DNA 1: CAATCTGAATTCCGGTCTCCC
# DNA 2: TGGTGGCTACGACGGGATT
# Molecular target: T1, RBFOX1 RRM
# Experiment: EMSA; HiTS-Eq, 1 nM pool, 10 min; buffer printed only for the single-RNA assays: 10 mM Tris pH 7.5, 150 mM NaCl, 3.4 mM EDTA, 0.001% NP-40, 30 C
# Conditions: tags: His6 N-terminal (pET28a); label: 5' 32P
# How it was run: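 Relative association constants, normalised to the cognate motif, were derived by comparing read counts of each RNA species with those of the control reaction. The RNA sequenced was the free fraction, separated by 8% native PAGE after a 10 min equilibration in 50 µL of 1 nM 5′-radiolabelled RNA (7 randomized nucleotides) with increasing concentrations of purified wild-type or mutant RbFox RRM.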
row,Binder,binding signal
1,B1,0.00123 KA relative to UGCAUGU
2,B2,0.00904 KA relative to UGCAUGU
3,B3,0.00125 KA relative to UGCAUGU
4,B4,0.0113 KA relative to UGCAUGU
5,B5,0.0306 KA relative to UGCAUGU
6,B6,0.00541 KA relative to UGCAUGU
7,B7,0.00575 KA relative to UGCAUGU
8,B8,0.0325 KA relative to UGCAUGU
9,B9,0.0291 KA relative to UGCAUGU
10,B10,0.0275 KA relative to UGCAUGU
11,B11,0.00228 KA relative to UGCAUGU
12,B12,0.00992 KA relative to UGCAUGU
13,B13,0.0328 KA relative to UGCAUGU
14,B14,0.0515 KA relative to UGCAUGU
15,B15,0.0261 KA relative to UGCAUGU
16,B16,0.00645 KA relative to UGCAUGU
17,B17,0.0399 KA relative to UGCAUGU
18,B18,0.0261 KA relative to UGCAUGU
19,B19,0.00826 KA relative to UGCAUGU

row,Binder,binding signal
1,B20,0.0251 KA relative to UGCAUGU
2,B21,0.0109 KA relative to UGCAUGU
3,B22,0.00608 KA relative to UGCAUGU
4,B23,0.00941 KA relative to UGCAUGU
5,B24,0.0111 KA relative to UGCAUGU
6,B25,0.00319 KA relative to UGCAUGU
7,B26,0.0104 KA relative to UGCAUGU
8,B27,0.0187 KA relative to UGCAUGU
9,B28,0.0163 KA relative to UGCAUGU
10,B29,0.0184 KA relative to UGCAUGU
11,B30,0.0316 KA relative to UGCAUGU
12,B31,0.038 KA relative to UGCAUGU
13,B32,0.0219 KA relative to UGCAUGU
14,B33,0.0329 KA relative to UGCAUGU
15,B34,0.0288 KA relative to UGCAUGU
16,B35,0.0202 KA relative to UGCAUGU
17,B36,0.0252 KA relative to UGCAUGU
18,B37,0.0486 KA relative to UGCAUGU
19,B38,0.0335 KA relative to UGCAUGU
